These results are taken from PubChem BioAssay (NCI).

The panel holds about 83,000 compounds, 20% with a hit somewhere; the sample as a whole holds those more often.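 For each line, cells grew in 96-well plates with the test compound present at a single concentration for 48 hours.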 A number with no mark means an inactive call. Calls of active or inactive are those of the source. The calls were made as follows: active = growth percent below 10; inactive = the rest.

Test systems include SK-MEL-2 melanoma; EKVX NSCLC; SN12C renal; UO-31 renal; TK-10 renal; ACHN renal; CAKI-1 renal; A498 renal; CCRF-CEM leukemia; MOLT-4 leukemia.
Experiment in all cases: NCI-60 one-dose screen, 48 h (100 = growth as untreated, 0 = no growth, -100 = all killed)
Holding throughout (details): 10 µM unless noted

Consider `Cc1ccc(C(=O)CSc2nnc(-c3ccc(-c4ccc(Cl)cc4)nc3C)o2)cc1`, for which the growth in the test with SK-MEL-2 melanoma is 112%; in the test on EKVX NSCLC, 68.6%; in the test on SN12C renal it was 99.7%; in the test with UO-31 renal, 93.9%; in the test with TK-10 renal, 191%; in the test on ACHN renal, 95.4%. Besides, the growth in the test on CAKI-1 renal is 95.8%; with A498 renal it was 98.2%; with CCRF-CEM leukemia it was 108%; in the test with MOLT-4 leukemia, 103%.
On to `COc1ccc2c(c1)C=CC1(O2)Oc2ccc(OC)cc2C=C1C` (stereo not given), for which the growth in the test on SK-MEL-2 melanoma is 47.3%; in the test with EKVX NSCLC, 47.3%; in the test with SN12C renal, 51.9%; in the test with UO-31 renal it was 44.9%; in the test on TK-10 renal, 98%; in the test on ACHN renal, 38%. Further, the growth in the test with CAKI-1 renal is 30.3%; with A498 renal, 7.58% (active); in the test on CCRF-CEM leukemia, 7.74% (active); in the test on MOLT-4 leukemia it was 9.45% (active).
Consider `O=C(CCl)Nc1ccc(NC(=O)c2cc(Cl)ccc2O)c(Cl)c1`, for which the growth was 92% in the test on SK-MEL-2 melanoma; 95.9% in the test with EKVX NSCLC; 68.4% in the test with SN12C renal; 54.7% in the test on UO-31 renal; 129% in the test with TK-10 renal; 85.8% in the test on ACHN renal. Besides, the growth in the test on CAKI-1 renal is 59.2%; with A498 renal, 100%; with CCRF-CEM leukemia, 9.8% (active); in the test with MOLT-4 leukemia it was 25.7%.
As for `COc1ccc([C@@H]2C(=O)N(c3cc(OC)c(OC)c(OC)c3)[C@H]2c2ccc(OC)c(O)c2)cc1`, the growth with SK-MEL-2 melanoma is 21.3%; with EKVX NSCLC, 48.4%; with SN12C renal it was 27.3%; in the test on UO-31 renal it was 25.4%; with TK-10 renal it was 113%; with ACHN renal, 28.3%. Moreover, the growth with CAKI-1 renal is 21%; in the test with A498 renal, -28.5% (active); in the test on CCRF-CEM leukemia, 21.5%; in the test with MOLT-4 leukemia, 16%.
As for `O=C(/C=C/c1csc(Br)n1)NO`, the growth in the test on SK-MEL-2 melanoma is 37.6%; with EKVX NSCLC, 37.5%; with SN12C renal, 68.7%; in the test on UO-31 renal it was 15.5%; in the test with TK-10 renal, -9.31% (active); in the test on ACHN renal it was 8.2% (active). Further, the growth with CAKI-1 renal was 15.9%; with A498 renal, -5.59% (active); with CCRF-CEM leukemia it was 21.2%; in the test on MOLT-4 leukemia, 9.51% (active).
As to `COc1ccc2c(c1)c(-c1nnc(N)nc1-c1c[nH]c3ccc(F)cc13)cn2C`, the growth was 36.3% in the test on SK-MEL-2 melanoma; 55.5% with EKVX NSCLC; 69.5% in the test on SN12C renal; 75.6% in the test on UO-31 renal; 90% with TK-10 renal; 64.5% in the test on ACHN renal. Moreover, the growth is 41.6% in the test with CAKI-1 renal, 27.5% in the test on A498 renal, 22.3% in the test on CCRF-CEM leukemia and 26.2% in the test on MOLT-4 leukemia.
`CNCCN(C)c1ccc(Nc2cc(NC3CC3)n3ncc(C#N)c3n2)cc1NC(C)=O`: the growth in the test with SK-MEL-2 melanoma was -20.4% (active); in the test with EKVX NSCLC, 7.67% (active); in the test on SN12C renal, 22.4%; in the test with UO-31 renal it was 6.68% (active); in the test on TK-10 renal, -29.9% (active); in the test on ACHN renal, 15.1%. Further, the growth in the test on CAKI-1 renal is -36.6% (active); with A498 renal, -36.5% (active); in the test with CCRF-CEM leukemia, 13.2%; with MOLT-4 leukemia, 8.27% (active).
On to `CN1CCN(c2ccc(Nc3nc(NCCCNS(=O)(=O)c4cccc(F)c4)c4sccc4n3)cc2)CC1`, for which the growth with SK-MEL-2 melanoma was 96.8%; in the test with EKVX NSCLC it was 83.3%; with SN12C renal it was 67.4%; in the test on UO-31 renal, 54.2%; in the test with TK-10 renal, 91.6%; in the test with ACHN renal it was 7.69% (active). For the same compound, the growth in the test on CAKI-1 renal is 17.9%; in the test on A498 renal it was 67.6%; in the test with CCRF-CEM leukemia, 19.2%; with MOLT-4 leukemia, 13.3%.
As to `Cn1c(SCC(=O)c2ccc(F)cc2)nc2ccccc2c1=O`, the growth was 105% with SK-MEL-2 melanoma; 79.6% with EKVX NSCLC; 91.4% with SN12C renal; 74.2% in the test on UO-31 renal; 120% with TK-10 renal; 96.4% in the test on ACHN renal. Also, the growth in the test on CAKI-1 renal is 87.7%; in the test on A498 renal, 99.5%; with CCRF-CEM leukemia it was 90.3%; in the test with MOLT-4 leukemia, 95.8%.
Regarding `CCCCc1nc2c(N)nc3ccccc3c2n1Cc1ccc(OC)cc1`, the growth in the test with SK-MEL-2 melanoma was 71.6%; in the test on EKVX NSCLC, 58.5%; in the test on SN12C renal, 71.5%; with UO-31 renal, 40.2%; in the test with TK-10 renal, 68.3%; in the test on ACHN renal, 76.9%. The growth with CAKI-1 renal is 52.2%; in the test on A498 renal, 35.7%; in the test on CCRF-CEM leukemia it was 60.2%; in the test with MOLT-4 leukemia it was 36.8%.
Regarding `Cn1cc(-c2nn3cc(-c4ccncc4)nc3s2)c2cc(F)ccc21`, the growth was 99.8% in the test with SK-MEL-2 melanoma; 72.9% in the test on EKVX NSCLC; 88.6% in the test with SN12C renal; 55.1% in the test with UO-31 renal; 155% with TK-10 renal; 84% in the test on ACHN renal. Further, the growth was 63.4% in the test with CAKI-1 renal, 96.3% in the test with A498 renal, 16% in the test on CCRF-CEM leukemia and 37.3% in the test on MOLT-4 leukemia.
For `FC(F)(F)c1cc(Br)cc(-c2cc(-c3ccc4c(c3)OCCO4)[nH]n2)c1`, the growth is 77.4% in the test on SK-MEL-2 melanoma; 52.4% with EKVX NSCLC; 44.7% in the test on SN12C renal; 51.3% in the test on UO-31 renal; 121% in the test on TK-10 renal; 28.9% in the test on ACHN renal. Also, the growth in the test on CAKI-1 renal is 33.3%; in the test on A498 renal, 11.6%; in the test on CCRF-CEM leukemia, 14.9%; with MOLT-4 leukemia, 22.5%.
For `O=C1C(SCc2ccccc2)=C(Cl)CN1c1ccc(Cl)cc1`, the growth in the test on SK-MEL-2 melanoma is 79.9%; in the test with EKVX NSCLC, 106%; in the test on SN12C renal, 100%; in the test on UO-31 renal it was -88.1% (active); with TK-10 renal it was 111%; with ACHN renal, 98.1%. Moreover, the growth in the test with CAKI-1 renal was 90.7%; in the test on A498 renal it was 114%; in the test on CCRF-CEM leukemia it was 70.8%; with MOLT-4 leukemia it was 68%.
In the case of `CN(C)c1ccc(-c2cc(-c3c[nH]c4ccccc34)nc(N)c2C#N)cc1`, the growth with SK-MEL-2 melanoma is -0.536% (active); with EKVX NSCLC, 61.8%; with SN12C renal, 43.1%; in the test on UO-31 renal it was 44.6%; with TK-10 renal it was 72.9%; in the test on ACHN renal, 47.1%. The growth is 24.1% in the test on CAKI-1 renal, -0.675% (active) in the test on A498 renal, 30% in the test on CCRF-CEM leukemia and 35.4% in the test with MOLT-4 leukemia.
